# Shn3 3UTR inh = Schnurri-3 reporter inhibition in Clone20 osteoblasts. Clone20 osteoblast Shn3 3'UTR firefly luciferase, 24 h. inhibition, % at 12.5 µM. 0.52% of 360,000 active. AID 588674;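 active means mean inhibition of at least 75% with every replicate also reaching 75%; inconclusive means mean inhibition at least 75% but some replicate below; inactive means mean inhibition below 75%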
# MITF TRPM1 inh = inhibitors of MITF-driven TRPM1 promoter in melanoma cells; SK-MEL-5 TRPM1 promoter luciferase, 24 h; inhibition, % at 12.5 µM; 0.83% of 330,000 active; AID 488899;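 active means mean inhibition across replicates of 60% or more, whatever share of single replicates reaches that level; inconclusive means some that reach 60%, reason not given; inactive means mean inhibition across replicates below 60%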
# 697 NFkB inh = lowers PMA/ionomycin-induced NF-kB signal in 697 B cells; 697 B-cell NF-kB luciferase reporter, 16 h; inhibition, % at 4 µM; 0.33% of 330,000 active; in the data active means inhibition above about 35%
# Gli-Sufu antag = antagonists of Gli-Sufu signaling; Sufu-KO-LIGHT fibroblasts, Gli luciferase reporter luminescence; 0.74% of 340,000 active; inhibition, % at 5 µM;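 active means inhibition above about 55%, limit read from the data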
# LMP1 NFkB inh = Epstein-Barr LMP1 NF-kappaB reporter inhibition | 0.69% of 350,000 active | LMP1-induced NF-kappaB luciferase reporter cells, luminescence | AID 504558 | inhibition, % at 12.5 µM; in the data active means inhibition above about 41%; inconclusive means no clear call, values can overlap the other calls
# Jurkat NFkB inh = inhibitors of the PMA/ionomycin-induced NF-kB reporter in Jurkat cells; inhibition, % at 4 µM; 0.53% of 330,000 active; AID 435003; PMA/ionomycin-induced NF-kB luciferase reporter, luminescence; in the data active means inhibition above about 50%
# Numbers stand for hits; 0 = inactive; ? = inconclusive; - = not tested or not shown. Most compounds without a hit are left out; they make up all but 2.3% or so of the library.
SMILES,Shn3 3UTR inh,MITF TRPM1 inh,697 NFkB inh,Gli-Sufu antag,LMP1 NFkB inh,Jurkat NFkB inh
O=C(CCl)Nc1cccc(S(=O)(=O)NC2=NCCCCC2)c1,0,75.6,0,0,0,0
CCN(CC)CCNc1cc(C)c(C#N)c2nc3ccccc3n12,0,0,0,0,0,0
C=CCn1c(-c2ccc(OC)cc2)csc1=Nc1c(C)n(C)n(-c2ccccc2)c1=O,0,0,0,0,42,0
O=C(c1ccc(Cl)cc1)N1CCN(CCOc2ccccc2)CC1,0,0,0,0,47,0
O=C1NCCOC(=O)[C@@H](Cc2ccc(F)cc2)CC/C=C/C[C@@H]1CC(=O)N(CCO)Cc1ccccc1,91,0,0,0,0,0
CCN(CC(=O)Nc1c(F)cccc1F)C(=O)c1cccc(S(=O)(=O)N2CCCCCC2)c1,0,0,0,0,0,0
CCc1ccc(-c2nc(CN3CCC(C(=O)NCCN(CC)c4ccccc4)CC3)c(C)o2)cc1,0,66.5,0,0,0,0
CCN1CCN(C(=O)c2ccc(Cl)c(S(=O)(=O)N3CCOCC3)c2)CC1,0,0,0,0,0,0
Cc1cccc(CC2CC(=O)N(c3ccc(C)cc3Br)C2=O)c1 (configuration not stated),0,0,0,0,0,0
CCOC(=O)c1cc(NC(=O)N(C(C)C)C2CCCCC2)c(C)nc1C,0,0,0,0,0,0
CCOc1cc(/C=N/NC(=O)Cc2ccc(C(F)(F)F)cc2[N+](=O)[O-])ccc1O,0,0,0,0,0,0
Cc1oc(-c2ccc(Cl)cc2)nc1CN1CCC(C(=O)NCc2cccs2)CC1,0,0,0,0,0,0
C=C1CC(COc2cc(=O)oc3ccccc23)(c2ccccc2)OC1=O (configuration not stated),97.3,94.1,-,0,67.0,-
CCCCn1c(=N)n(CCOc2ccc(C)cc2)c2ccccc21,0,64,0,0,0,0
CCN1CCN(C(=O)c2cc(COc3ccc4ncccc4c3)on2)CC1,0,0,0,0,0,0
O=C(COC(=O)/C=C/c1ccc(S(=O)(=O)N2CCOCC2)cc1)NCc1ccc2c(c1)OCO2,0,0,0,0,0,0
Cc1ccc(CNC(=O)CSc2c3c(nc4ccc(Cl)cc24)CCCC3)o1,84.3,0,0,0,0,0
Cn1cccc1-c1cc(C(=O)N2CCc3c([nH]c4ccccc34)C2c2ccccn2)[nH]n1 (configuration not stated),0,0,0,0,55.4,0
C/C(=N\Nc1nc2ccccc2[nH]1)c1ccc(Cl)s1,0,0,0,0,43,0
O=C(O)Cc1ccc(NC(=O)c2ccc3c(c2)C(=O)N(Cc2ccccc2)C3=O)cc1,0,-,-,-,0,-
COC1=CC(=O)c2nc(Cl)ccc2C1=O,98,-,-,-,-,-
Cc1ccccc1-n1cnc2cc(NCc3cccs3)ccc21,0,0,0,0,0,0
COc1cc(C(=O)Oc2ccccc2/C=N/NC(=O)c2ccc(C)c(Cl)c2)cc(OC)c1OC,0,0,0,0,57,0
COc1ccc(OC)c(/C=C/C(=O)N2C(=O)c3cccc(N)c3C2=O)c1,91.8,0,0,0,0,0
N#C/C(=C/c1ccc(N2CCCCCC2)o1)c1ccc(Cl)cc1,96.0,0,0,0,0,0
SMILES,Shn3 3UTR inh,MITF TRPM1 inh,697 NFkB inh,Gli-Sufu antag,LMP1 NFkB inh,Jurkat NFkB inh
COc1ccc2c(C(=O)CCl)c[nH]c2c1,0,74.7,0,0,0,0
O=C(NCC(=O)c1ccccc1)OCc1ccc([N+](=O)[O-])cc1,0,0,0,0,68,0
CCCNC(=O)N1CCN(S(=O)(=O)c2ccc(C)cc2)CC1,0,0,0,0,0,0
CCOc1ncccc1C(=O)N1CCN(c2cccc(C)c2C)CC1,0,0,-,0,0,-
COCCNC(=O)CN(C(=O)CCC(=O)Nc1ccccn1)c1ccc(F)c(Cl)c1,0,0,0,-,87,0
O=C(CCl)Nc1cccc(S(=O)(=O)N2CCCCCC2)c1,0,75.4,0,0,0,0
Cc1ccc(C(=O)NNc2ncnc3c2cnn3C)cc1,0,0,0,0,0,0
CN(C)CCCNC(=O)C[C@H]1C[C@H](C(=O)N2CCCCC2)[C@@]2(CCc3ccccc3)c3[nH]c4cc(-c5ccco5)ccc4c3CCN2C1=O,0,92,0,0,0,-

# Screens (PubChem BioAssay)
